# For part of these data: Measured potencies and affinities stand elsewhere. Some of the results follow. Activity calls are given as the source filed them.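 How the source made its calls, unless noted: active means compounds whose fluorescence signal differed from control wells by over 3 SD, either direction, in both duplicate plates; inactive means the rest.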
# Key:
# [1] = target: Short transient receptor potential channel 4 (Mus musculus) (UniProt Q9QUQ5); assay: mouse TRPC4 membrane potential modulation by TRPC6 hits, confirmation, selectivity assay for TRPC6 inhibitor project, cell-based, second specificity screen, HEK293 TRPC4/mu-opioid (AID 2776); settings: HEK293 TRPC4/MOR, membrane potential dye fluorescence, at 10 µM, channel activated by saturating DAMGO dose; stronger effect = higher value
# Chain of Short transient receptor potential channel 4 (Mus musculus) (Q9QUQ5 whole entry, looked up): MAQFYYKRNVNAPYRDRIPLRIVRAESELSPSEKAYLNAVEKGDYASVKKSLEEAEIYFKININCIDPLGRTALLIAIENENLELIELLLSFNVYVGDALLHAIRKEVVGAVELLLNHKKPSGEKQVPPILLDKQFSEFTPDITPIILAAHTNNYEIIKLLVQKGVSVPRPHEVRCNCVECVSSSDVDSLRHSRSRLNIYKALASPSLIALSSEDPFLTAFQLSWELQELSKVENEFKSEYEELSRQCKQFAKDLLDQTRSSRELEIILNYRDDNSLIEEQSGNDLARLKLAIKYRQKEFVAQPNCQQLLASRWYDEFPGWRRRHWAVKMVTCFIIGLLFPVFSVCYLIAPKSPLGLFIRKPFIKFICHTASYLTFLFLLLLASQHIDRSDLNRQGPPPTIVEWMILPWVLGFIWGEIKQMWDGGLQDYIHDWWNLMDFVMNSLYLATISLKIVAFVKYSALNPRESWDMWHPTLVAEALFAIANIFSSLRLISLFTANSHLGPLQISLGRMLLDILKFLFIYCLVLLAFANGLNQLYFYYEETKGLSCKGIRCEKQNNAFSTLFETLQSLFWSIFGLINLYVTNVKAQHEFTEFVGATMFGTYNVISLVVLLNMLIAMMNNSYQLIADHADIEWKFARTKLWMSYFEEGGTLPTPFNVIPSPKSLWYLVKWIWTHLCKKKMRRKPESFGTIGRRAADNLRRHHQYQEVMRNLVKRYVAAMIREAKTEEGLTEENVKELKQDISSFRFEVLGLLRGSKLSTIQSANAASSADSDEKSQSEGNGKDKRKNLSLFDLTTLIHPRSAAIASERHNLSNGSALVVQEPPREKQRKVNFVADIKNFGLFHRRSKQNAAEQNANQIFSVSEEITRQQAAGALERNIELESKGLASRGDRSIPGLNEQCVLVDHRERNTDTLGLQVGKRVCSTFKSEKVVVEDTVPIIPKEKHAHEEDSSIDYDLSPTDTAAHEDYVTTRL
# [2] = tested on: transient receptor potential cation channel C4 (TRPC4), mouse; assay: mouse TRPC4 modulation by TRPC6 hits, confirmation, selectivity assay for TRPC6 inhibitor project, cell-based, HEK293 TRPC4/mu-opioid, membrane potential dye (AID 2777;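 active means rise or fall in signal beyond 3 SD of buffer-only wells in both replicate plates, either sign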;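 further: integrated kinetic ratio of fluorescence range over baseline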); settings: membrane potential fluorescence, at 10 µM
# [3] = nonspecific membrane potential effects, parental HEK293, confirmation, counter-screen for TRPC6 inhibitor project, cell-based, second counter screen (AID 2779;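 active means membrane potential signal moving either way by over 3 SD of the maximum-effect control, in both duplicate plates, meaning non-specific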); settings: parental HEK293 membrane potential dye fluorescence; at 10 µM; maximal acetylcholine challenge after compound addition
# [4] = membrane potential modulation in parental HEK293, confirmation, counter-screen for TRPC6 inhibitor project, cell-based (AID 2780;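 active means membrane potential signal shifting up or down by more than 3 SD of buffer-only wells, on both duplicate plates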;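 on membrane potential signal change: plate controls were buffer EC0 wells for no effect and acetylcholine ECmax wells for full effect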); settings: parental HEK293 membrane potential dye fluorescence; at 10 µM
# [5] = target: Short transient receptor potential channel 6 (Mus musculus) (UniProt Q61143); assay: mouse TRPC6 channel inhibitors, confirmation, HEK293 cells, membrane potential dye, duplicate (AID 488960;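 active means fluorescence ratio falls more than 5 SD below the full-stimulation control mean, in both duplicate runs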;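 on inhibition: integrated fluorescence ratio of peak minus minimum over baseline after agonist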); settings: ACh-evoked depolarization, at 10 µM; stronger effect = higher value
# Chain of Short transient receptor potential channel 6 (Mus musculus) (Q61143 whole entry, looked up): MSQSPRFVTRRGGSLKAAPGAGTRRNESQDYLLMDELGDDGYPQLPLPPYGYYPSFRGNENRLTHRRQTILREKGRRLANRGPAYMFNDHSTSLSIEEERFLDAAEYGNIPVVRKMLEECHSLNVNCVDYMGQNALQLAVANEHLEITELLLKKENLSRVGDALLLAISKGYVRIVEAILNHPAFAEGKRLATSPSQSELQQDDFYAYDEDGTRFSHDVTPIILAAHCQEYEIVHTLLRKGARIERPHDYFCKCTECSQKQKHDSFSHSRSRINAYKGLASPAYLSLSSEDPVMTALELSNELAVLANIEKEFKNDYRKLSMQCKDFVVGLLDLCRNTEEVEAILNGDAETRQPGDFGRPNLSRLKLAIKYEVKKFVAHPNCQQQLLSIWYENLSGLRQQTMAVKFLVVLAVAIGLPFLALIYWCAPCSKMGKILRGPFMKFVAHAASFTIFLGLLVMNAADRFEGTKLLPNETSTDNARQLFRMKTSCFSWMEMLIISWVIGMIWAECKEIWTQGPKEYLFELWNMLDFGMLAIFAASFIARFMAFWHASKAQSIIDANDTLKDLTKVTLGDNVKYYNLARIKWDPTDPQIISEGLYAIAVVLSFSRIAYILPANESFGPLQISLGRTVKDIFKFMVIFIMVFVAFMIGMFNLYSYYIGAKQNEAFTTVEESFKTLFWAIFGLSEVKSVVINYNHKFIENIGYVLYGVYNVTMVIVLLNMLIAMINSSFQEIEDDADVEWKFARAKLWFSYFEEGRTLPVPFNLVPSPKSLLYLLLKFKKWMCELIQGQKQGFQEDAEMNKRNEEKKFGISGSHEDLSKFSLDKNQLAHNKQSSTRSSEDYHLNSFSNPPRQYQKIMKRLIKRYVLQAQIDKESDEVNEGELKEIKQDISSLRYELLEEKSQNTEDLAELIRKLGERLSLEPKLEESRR
# [6] = target: Short transient receptor potential channel 6 (Mus musculus) (UniProt Q61143); assay: mouse TRPC6 channel activators, confirmation, HEK293 cells, membrane potential dye, duplicate (AID 488961;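 active means ratio signal rise beyond 5 SD above unstimulated control wells' mean, seen in both duplicate runs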); settings: HEK293-TRPC6 membrane potential dye fluorescence, FDSS, at 10 µM; stronger effect = higher value
# [7] = thallium flux activation in parental CHO cells, counter-screen for KCNQ1 potentiator project (AID 493006;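 active means duplicate-averaged activation above buffer control mean plus 5 SD of those controls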); settings: parental CHO-K1 cells, FluxOR thallium flux, at 10 µM; stronger effect = higher value
# [8] = target: Potassium voltage-gated channel subfamily KQT member 1 (Homo sapiens) (UniProt P51787); assay: KCNQ1 potassium channel potentiators, confirmation, FluxOR thallium flux, CHO cells, duplicates (AID 493007;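 active means potentiation averaged over duplicate wells exceeding buffer-only control mean by more than 3 SD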;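 further: cells depolarized by a potassium plus thallium sulfate stimulus after compound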); settings: KCNQ1 cell line, FluxOR thallium flux fluorescence, at 10 µM; stronger effect = higher value, % of reference activator effect, buffer zero
# Chain of Potassium voltage-gated channel subfamily KQT member 1 (Homo sapiens) (P51787 whole entry, looked up): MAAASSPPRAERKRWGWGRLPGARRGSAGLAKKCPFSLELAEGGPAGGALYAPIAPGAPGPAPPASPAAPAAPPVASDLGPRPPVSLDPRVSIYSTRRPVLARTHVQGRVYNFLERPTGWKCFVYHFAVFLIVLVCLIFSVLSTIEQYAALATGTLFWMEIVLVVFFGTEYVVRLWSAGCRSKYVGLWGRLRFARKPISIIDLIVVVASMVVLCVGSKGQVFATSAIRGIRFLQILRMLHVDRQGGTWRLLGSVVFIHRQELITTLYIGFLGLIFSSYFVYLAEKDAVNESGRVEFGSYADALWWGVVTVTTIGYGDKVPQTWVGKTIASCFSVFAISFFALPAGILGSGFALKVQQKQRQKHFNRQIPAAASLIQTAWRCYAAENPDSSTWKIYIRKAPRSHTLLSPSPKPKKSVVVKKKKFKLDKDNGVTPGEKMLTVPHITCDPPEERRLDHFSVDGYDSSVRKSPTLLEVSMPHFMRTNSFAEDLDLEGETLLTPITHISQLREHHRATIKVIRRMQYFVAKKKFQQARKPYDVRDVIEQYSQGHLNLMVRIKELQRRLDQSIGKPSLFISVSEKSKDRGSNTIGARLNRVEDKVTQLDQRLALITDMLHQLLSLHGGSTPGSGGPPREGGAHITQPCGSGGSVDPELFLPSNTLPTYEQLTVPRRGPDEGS
# [9] = target: Potassium voltage-gated channel subfamily KQT member 2 (Rattus norvegicus) (UniProt O88943); assay: rat KCNQ2 channel potentiation, selectivity assay for KCNQ1 potentiator project, KCNQ2-CHO-K1 cells (AID 493009;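 active means mean duplicate potentiation above the buffer control mean plus 5 SD of buffer wells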;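 further: assay conditions were tuned for KCNQ1 rather than KCNQ2 modulators; signal is max minus min fluorescence divided by baseline after thallium stimulus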); settings: FluxOR thallium flux fluorescence, at 10 µM; stronger effect = higher value, scaled: buffer 0, activator control 100
# Chain of Potassium voltage-gated channel subfamily KQT member 2 (Rattus norvegicus) (O88943 whole entry, looked up): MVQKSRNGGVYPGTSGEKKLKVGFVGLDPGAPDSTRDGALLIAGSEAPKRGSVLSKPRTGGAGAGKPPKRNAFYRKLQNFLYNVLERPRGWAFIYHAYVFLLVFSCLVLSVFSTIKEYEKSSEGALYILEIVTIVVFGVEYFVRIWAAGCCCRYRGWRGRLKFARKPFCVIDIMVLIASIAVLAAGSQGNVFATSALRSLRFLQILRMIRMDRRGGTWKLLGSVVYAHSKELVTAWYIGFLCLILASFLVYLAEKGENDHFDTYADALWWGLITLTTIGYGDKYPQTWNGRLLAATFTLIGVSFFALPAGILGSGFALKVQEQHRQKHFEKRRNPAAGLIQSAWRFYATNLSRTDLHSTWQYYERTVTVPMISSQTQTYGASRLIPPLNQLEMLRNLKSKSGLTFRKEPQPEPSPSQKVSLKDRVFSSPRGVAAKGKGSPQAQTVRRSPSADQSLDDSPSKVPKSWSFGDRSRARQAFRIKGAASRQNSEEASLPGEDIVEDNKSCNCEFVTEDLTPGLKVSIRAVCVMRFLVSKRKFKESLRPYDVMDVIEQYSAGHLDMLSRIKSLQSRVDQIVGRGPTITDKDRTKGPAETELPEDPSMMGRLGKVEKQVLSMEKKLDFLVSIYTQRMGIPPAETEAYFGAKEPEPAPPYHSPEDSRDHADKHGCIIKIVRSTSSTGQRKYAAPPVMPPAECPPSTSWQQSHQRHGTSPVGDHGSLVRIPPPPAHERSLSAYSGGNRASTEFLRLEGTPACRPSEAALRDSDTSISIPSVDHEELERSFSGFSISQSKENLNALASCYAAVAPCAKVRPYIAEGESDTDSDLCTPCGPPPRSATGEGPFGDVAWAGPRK
# [10] = target: Potassium voltage-gated channel subfamily KQT member 1 (Homo sapiens) (UniProt P51787); assay: KCNQ1 channel current potentiators, confirmation, orthogonal assay for KCNQ1 potentiator project, IonWorks patch clamp, KCNQ1-CHO cells (AID 493184;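 active means current rise at least 3 SD above the untreated control mean in each of two repeat wells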); settings: automated patch clamp current, at 10 µM; stronger effect = higher value
# [11] = target: Short transient receptor potential channel 6 (Mus musculus) (UniProt Q61143); assay: inhibition of mouse TRPC6 channel, confirmation, selectivity assay for TRPC4 inhibitor project, cell-based, HEK293, membrane potential dye, duplicate (AID 434948;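 active means active in primary screen and both duplicates, each dropping signal beyond three positive-control SD with fluorescence still positive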); settings: HEK293 TRPC6, membrane potential dye fluorescence, at 10 µM, stimulated with maximal-effect acetylcholine; stronger effect = higher value
# [12] = target: Short transient receptor potential channel 6 (Mus musculus) (UniProt Q61143); assay: activation of mouse TRPC6 channel, confirmation, selectivity assay for TRPC4 activator project, cell-based, HEK293, membrane potential dye, duplicate (AID 434950;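 active means membrane potential signal rise above negative control mean plus 3 SD in both duplicates, also active in the earlier TRPC4 screen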;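 on activation: 0% = buffer only wells and 100% = acetylcholine maximal-effect wells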); settings: HEK293 TRPC6, membrane potential fluorescence, at 10 µM; stronger effect = higher value
# [13] = target: Short transient receptor potential channel 6 (Mus musculus) (UniProt Q61143); assay: TRPC6 potentiation by TRPC4 potentiator hits, confirmation, selectivity assay for TRPC4 potentiator project, HEK293 cells, membrane potential dye, duplicate (AID 434952;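 active means compound raising the membrane signal above positive-control mean plus 3 SD in both repeats, and a primary screen hit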); settings: HEK293 TRPC6, membrane potential dye fluorescence, at 10 µM, maximal acetylcholine added after compound; stronger effect = higher value
# [14] = tested on: TRPC4 beta (transient receptor potential cation channel C4), mouse; assay: activators of mouse TRPC4 channel, confirmation, cell-based, Fluo4 calcium, HEK293 TRPC4beta/mu-opioid, duplicates, 10 µM (AID 2426;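 active means fluorescence ratio normalized to control raised more than 50% in primary screen plus both repeat runs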;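 further: percent rise of integrated ratio over buffer wells lacking compound which define 0%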); settings: Fluo4 calcium fluorescence, at 10 µM; stronger effect = higher value
# [15] = tested on: transient receptor potential cation channel C4 beta (TRPC4), mouse; assay: activators of mouse TRPC4 channel, confirmation, cell-based, second round, Fluo4, HEK293 TRPC4beta/mu-opioid, 1 µM (AID 2461;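 active means primary screen active and over 50% activation in each of two duplicate runs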;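 on activation: 0% = wells without test compound as baseline of integrated fluorescence ratio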); settings: Fluo4 calcium fluorescence, at 1 µM; stronger effect = higher value
# [16] = tested on: TRPC4 (transient receptor potential cation channel C4 beta), mouse; assay: positive allosteric modulators of mouse TRPC4, confirmation, cell-based, second round, Fluo-4, HEK293 TRPC4beta/mu-opioid, 1 µM (AID 2554;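 active means primary screen hit whose fluorescence ratio, in both repeats, exceeds the weak agonist control mean by 3 SD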); settings: DAMGO EC20, Fluo-4 calcium flux, at 1 µM; stronger effect = higher value
# [17] = tested on: TRPC4 beta (transient receptor potential cation channel C4), mouse; assay: positive allosteric modulators of mouse TRPC4, confirmation, cell-based, Fluo-4, HEK293 TRPC4beta/mu-opioid (AID 2555;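 active means primary screen hit whose calcium fluorescence ratio, in both repeats, exceeds the weak agonist control mean by 3 SD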); settings: DAMGO EC20, Fluo-4 calcium flux, at 10 µM; stronger effect = higher value
# [18] = target: Short transient receptor potential channel 4 (Mus musculus) (UniProt Q9QUQ5); assay: inhibitors of mouse TRPC4 channel, confirmation, cell-based, Fluo4, HEK293 TRPC4beta/mu-opioid (AID 2636;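 active means calcium signal cut by more than 3 SD below the full-agonist control yet still positive, in both repeats and the earlier primary screen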); settings: DAMGO, Fluo4 calcium flux, at 10 µM; stronger effect = higher value
# [19] = target: Short transient receptor potential channel 4 (Mus musculus) (UniProt Q9QUQ5); assay: inhibitors of mouse TRPC4 channel, confirmation, cell-based, second round, Fluo4, HEK293 TRPC4beta/mu-opioid, 1 µM (AID 2637;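 active means calcium signal ratio cut to more than 3 SD under the fully stimulated control mean yet still positive, in both repeats and the primary screen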); settings: Fluo4 calcium flux, DAMGO, at 1 µM; stronger effect = higher value
# [20] = target: Short transient receptor potential channel 4 (Mus musculus) (UniProt Q9QUQ5); assay: mouse TRPC4 channel inhibitors, dose response, cell-based, HEK293 TRPC4/mu-opioid, Fluo-4 calcium (AID 434942;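 active means primary screen inhibitor hit that blocks the TRPC4 channel at some tested dose, yielding a dose curve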)
# [21] = target: Short transient receptor potential channel 4 (Mus musculus) (UniProt Q9QUQ5); assay: calcium flux activators in TRPC4/5HT1a cells, counter-screen for TRPC4 activator project, cell-based, second counter screen, HEK293 TRPC4/5HT1a, Fluo-4 (AID 434977;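 active means calcium signal rise above buffer-control mean plus 5 SD in both duplicates, and also a hit in the primary screen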;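 further: plate controls were assay buffer for no effect and maximal serotonin response for full effect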); settings: Fluo-4 calcium flux, at 10 µM; stronger effect = higher value
# [22] = calcium flux inhibitors in TRPC4/5HT1a cells, confirmation, counter-screen for TRPC4 inhibitor project, cell-based, second counter screen, HEK293 TRPC4/5HT1a, Fluo-4 (AID 434978;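 active means primary screen active whose calcium signal fell more than 3 SD beyond the full-serotonin control mean in both duplicate plates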;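 further: serotonin given first at submaximal then at maximal dose after compound preincubation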); settings: Fluo-4 calcium flux, at 10 µM, serotonin added to trigger calcium flux; stronger effect = higher value
# [23] = tested on: TRPC4 (mouse), co-expressed with 5HT1a in HEK293; assay: calcium flux potentiators in TRPC4/5HT1a cells, confirmation, counter-screen for TRPC4 potentiator project, cell-based, second counter screen, HEK293 TRPC4/5HT1a, Fluo-4 (AID 434979;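 active means signal rise over 3 SD above mean of control wells given weak agonist, in both repeats and first screen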); settings: Fluo-4 calcium flux, at 10 µM, serotonin added at its EC20 dose; stronger effect = higher value
# [24] = calcium flux activation in mu-opioid HEK293 cells, confirmation, counter-screen for TRPC4 activator project, cell-based, HEK293 mu-opioid receptor line (AID 449723;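 active means hit in primary screen, with calcium signal over 5 SD above buffer well mean in both duplicates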;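 further: counter screen cells carry the mu-opioid receptor alone and lack TRPC4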); settings: Fluo-4 calcium fluorescence, at 10 µM; stronger effect = higher value
# [25] = calcium flux enhancement in mu-opioid HEK293 cells, confirmation, counter-screen for TRPC4 allosteric potentiator project, cell-based, HEK293 mu-opioid receptor line (AID 449724;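 active means calcium signal rise more than 3 SD above the low-dose agonist control mean, in both duplicate plates and the primary screen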); settings: Fluo-4 calcium flux, at 10 µM, compound added before EC20 DAMGO stimulus; stronger effect = higher value
compound,measurement,setting,value
CCCCCCCCCCOC(=O)C[N+](C)(C)CC1CCCCC1O (stereo not drawn),outcome,[1],inactive
same,"activity change, negative = inhibition",[2],7.58% (active)
same,outcome,[3],inactive
same,membrane potential signal change,[4],2.25% (active)
same,outcome,[5],inactive
same,outcome,[6],inactive
C[C@H](NC(=O)OC(C)(C)C)c1nnc(SCC(=O)Nc2ccc(Br)cc2)o1,outcome,[1],inactive
same,outcome,[2],inactive
same,outcome,[3],inactive
same,membrane potential signal change,[4],0.29% (active)
same,outcome,[5],inactive
COc1ccc(CNC(=O)c2cc3c(=O)n4ccccc4nc3n(CC3CCCO3)c2=N)cc1 (stereo not drawn),outcome,[1],inactive
same,"activity change, negative = inhibition",[2],-15.8% (active)
same,signal change vs control,[3],32% (active)
same,membrane potential signal change,[4],-176% (active)
same,outcome,[5],inactive
same,outcome,[6],inactive
same,outcome,[7],inactive
same,outcome,[8],inactive
same,outcome,[9],inactive
same,outcome,[10],inactive
CCCCNc1nc2ccccc2[nH]1,outcome,[11],inactive
same,outcome,[12],inactive
same,outcome,[13],inactive
Cn1c(O)c(/C=N/NC(=O)c2cc3ccccc3cc2O)c2ccccc21,activation,[14],81% (active)
same,outcome,[15],inactive
same,outcome,[16],inactive
same,potentiation,[17],27% (active)
same,outcome,[18],inactive
same,outcome,[19],inactive
same,outcome,[20],inactive
same,outcome,[11],inactive
same,activation,[12],524% (active)
same,"potentiation, percent of control",[13],238% (active)
same,activation,[21],59.2% (active)
same,outcome,[22],inactive
same,potentiation,[23],17.8% (active)
same,activation,[24],82.4% (active)
same,activation,[25],879% (active)
CN(C)CCOC(=O)C(c1ccccc1)C1(O)CCCC1 (stereo not drawn),outcome,[1],inactive
same,outcome,[2],inactive
same,signal change vs control,[3],-39.5% (active)
same,membrane potential signal change,[4],0.13% (active)
same,inhibition,[5],90.5% (active)
same,outcome,[6],inactive
CCOC(=O)c1c(NC(=O)COC(=O)Cc2c[nH]c3ccccc23)sc(C(=O)N(C)C)c1C,activation,[14],194% (active)
same,outcome,[15],inactive
same,potentiation,[16],15% (active)
same,potentiation,[17],55% (active)
same,outcome,[18],inactive
same,outcome,[19],inactive
same,outcome,[20],inactive
same,outcome,[11],inactive
same,activation,[12],46% (active)
same,outcome,[13],inactive
same,activation,[21],107% (active)
same,outcome,[22],inactive
same,potentiation,[23],60% (active)
same,outcome,[24],inactive
same,outcome,[25],inactive
CN(C)CCCOc1cccc(Cl)c1,activation,[14],71% (active)
same,activation,[15],55% (active)
same,potentiation,[16],32% (active)
same,potentiation,[17],37% (active)
same,outcome,[18],inactive
same,outcome,[19],inactive
same,outcome,[20],inactive
same,outcome,[11],inactive
same,activation,[12],51% (active)
same,outcome,[13],inactive
same,activation,[21],17.9% (active)
same,outcome,[22],inactive
same,potentiation,[23],28.7% (active)
same,outcome,[24],inactive
same,outcome,[25],inactive
COc1ccc(N/C(C)=C2/C(=O)C(=O)N(CCO)C2c2ccc(Br)cc2)cc1 (stereo not drawn),activation,[14],289% (active)
same,outcome,[15],inactive
same,potentiation,[16],141% (active)
same,outcome,[17],inactive
same,outcome,[18],inactive
same,outcome,[19],inactive
same,outcome,[20],inactive
same,outcome,[11],inactive
same,activation,[12],31.5% (active)
same,outcome,[13],inactive
same,activation,[21],57.5% (active)
same,outcome,[22],inactive
same,potentiation,[23],60.7% (active)
same,outcome,[24],inactive
same,outcome,[25],inactive
CCCCCOc1ccc(CSC2=NCCN2)cc1[N+](=O)[O-],inhibition,[1],59% (active)
same,outcome,[2],inactive
same,outcome,[3],inactive
same,outcome,[4],inactive
same,inhibition,[5],54.9% (active)
same,outcome,[6],inactive
Cc1cc(Nc2ccc(N3CCOCC3)cc2)c2cccc(C)c2n1,inhibition,[1],59% (active)
same,"activity change, negative = inhibition",[2],-24.1% (active)
same,signal change vs control,[3],26.5% (active)
same,membrane potential signal change,[4],-362% (active)
same,outcome,[5],inactive
same,outcome,[6],inactive
Cn1c(=NC(=O)c2cnccn2)sc2ccccc21,outcome,[1],inactive
same,"activity change, negative = inhibition",[2],-25.3% (active)
same,signal change vs control,[3],24.5% (active)
same,membrane potential signal change,[4],-416% (active)
same,outcome,[5],inactive
same,outcome,[6],inactive

# Reference: PubChem BioAssay
